Nrf2 inh: Nrf2 qHTS screen for inhibitors; A549 ARE-Fluc reporter, luciferase luminescence, 18-24 h; Potency, µM (series often up to 46 µM), for inactives: top-dose activity change, negative = inhibition, actives largely listed as inhibitors; 360,000 tested, 2.1% active; further: potency means the concentration at half of the fitted maximal effect; on the % scale 0 is the no-effect control and ±100 the full control effect; nearly all actives have a fitted effect of over 60% in size
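Quantitative HTS in A549 cells stably bearing an antioxidant response element-firefly luciferase construct. Inhibition of Nrf2-driven transcription was scored by luminescence after 18-24 h of compound exposure at 37 °C.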
BRCA1 expr act: qHTS Assay to Identify Small Molecule Activators of BRCA1 Expression; MCF7-BRCA1-FFLuc reporter, luminescence, 48 h; response scale: scaled: vehicle 0%, 10 µM genistein 100%; Potency, µM (top dose mostly 46.1 µM), inactives show at the highest dose activation, actives largely listed as activators; 380,000 tested, 1.1% active; AID 624202, 2012; further: potency means the concentration at half of the fitted maximal effect; nearly all actives have a fitted effect of over 80% in size
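Luminescence from a BRCA1-driven firefly luciferase in MCF7 cells was read after 48 h compound exposure at 37 C. Data normalized against DMSO and a 10microM genistein activation control, then curve-fitted across the titration.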
A549 tox: Nrf2 qHTS screen for inhibitors: counterscreen for cytotoxicity; A549 ARE-Fluc cells, CellTiter-Fluor viability, 18-24 h; 390,000 tested, 0.16% active; AID 504648, 2011; Potency, µM (top dose mostly 46 µM), for the others: at the top dose activity change, negative = cytotoxicity, actives largely listed as inhibitors; further: potency means the concentration at half of the fitted maximal effect; on the % scale 0 is the no-effect control and ±100 the full control effect
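A549 ARE-Fluc cells in 5% FBS OPTI-MEM, 5000 cells/well, rested 2 h then exposed to compounds in concentration-response for 18-24 h at 37 °C. Viability by CellTiter-Fluor fluorescence (Ex 405/Em 525) after 30 min; luciferase luminescence (BugLite, 15 min, RT) read afterwards.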
p53 reactivation: qHTS assay for re-activators of p53 using a Luc reporter; AID 504706, 2011; 320,000 tested, 0.063% active; H1299 p53-A138V BP100-luciferase reporter, luminescence, 24 h; Potency, µM (top dose mostly 92.2 µM), for the others: at the highest dose activity change, positive = activation, hits mostly activators; further: potency means the concentration at half of the fitted maximal effect; % of control where 0% means no effect; nearly all actives have a fitted effect of over 45% in size
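p53-null H1299 cells stably carrying temperature-sensitive p53-A138V and a BP100-luciferase reporter were pinned with compounds (4-point, 1:5 series) and held 24 hrs at 37 deg C. Luminescence was read 10 min after detection reagent.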
IL2 activator: qHTS of IL-2 Activators; IL-2 activation reporter assay, cell-based qHTS; stimulated with anti-CD3/CD4/CD28 beads; in transgenic mouse T cells; activation, % (series mostly up to about 46 µM); 360,000 tested, 0.065% active; AID 652025, 2013; in the data active means activation above about 50%; inconclusive means mostly about 30% to 49%; further: 0% is about no effect
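Using fluorescent plate cytometry, EGFP and DsRed are detected in transgenic mouse T cells stimulated 18 h at 37 degrees C with antibody-coated beads after 60 min compound pretreatment.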
Nrf2 ARE act: qHTS of Nrf2 Activators | Potency, µM (top dose mostly 46.1 µM), without a hit: at the highest dose activation, most hits filed as activators | AREc32 ARE-luciferase reporter (MCF7-derived line), luminescence, 24 h | 410,000 tested, 0.31% active; further: potency means the concentration at half of the fitted maximal effect; % of control where 0% means no effect; nearly all actives have a fitted effect of over 65% in size
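Each well held 1000 AREc32 cells, which were incubated with compound for 24 hr at 37 deg C after overnight attachment, and ARE reporter activity was quantified by firefly luciferase luminescence.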
The depositor's hits bear a star; ? = inconclusive; . = not tested or not shown; [ ] = dose if it differs, or a comment. Shown are actives, neighbours in structure and some others; about 3.2% of the full set was active somewhere. Unless noted, the call rests on the fitted dose curve; in most records, active means well fitted curve in the direction sought with a large enough effect; inconclusive means small, poorly fitted or top-dose-only effect, or another doubt; inactive means no such curve, though single readings can be large; an effect the other way counts as inactive or inconclusive.

SMILES	Nrf2 inh	BRCA1 expr act	A549 tox	p53 reactivation	IL2 activator	Nrf2 ARE act
Cc1cc(Cl)ccc1OC(C)C(=O)N1CCCN(C(=O)C(C)Oc2ccc(Cl)cc2C)CC1 (stereo unspecified)	16µM*	-83%	?	5%	-3	5%
COc1ccc(CNC(=O)Cn2cccc2C(=O)c2ccccc2C)cc1	?	9%	2%	?	1	0%
CC(=O)N1CCN(C(=O)c2ccc(-c3cccc(C(F)(F)F)c3)o2)CC1	11%	-7%	-7%	-4%	-4	2%
O=C1c2ccccc2C(=O)N1c1nc(-c2ccc(Cl)cc2)cs1	.	0%	.	.	.	.
COc1cc(OC)c(C=Cc2ccncn2)c(OC)c1	.	0%	.	.	-2	2%
CCOC(=O)c1c(NC(=O)COC(=O)c2cccnc2OCC)sc(C(=O)N(CC)CC)c1C	15µM*	-23%	-25%	-3%	-1	5%
CSc1cccc(Nc2ccc(S(=O)(=O)N3CCOCC3)cc2[N+](=O)[O-])c1	18µM*	-18%	-10%	-5%	0	0%
Cc1nnc(CN(C)c2ncnc3ccc(-c4ccc5c(c4)OCO5)cc23)o1	21%	.	2%	.	.	.
Cc1cccc(N2CCN(C(=O)CS(=O)(=O)Cc3nc(-c4ccccc4F)oc3C)CC2C)c1 (stereo unspecified)	16µM*	-42%	-9%	0%	-1	0%
COc1cccc(N2CCN(C(=O)c3c4c(nc5ccccc35)C(=O)N(C3CCCCC3)C4)CC2)c1	-8%	.	-1%	.	.	6%
CCCCC(=O)OC1=C(C(=O)c2ccccc2)N(CCC)S(=O)(=O)c2ccccc21	?	.	?	.	.	-1%
COc1cccc(C2c3c(ncn(-c4ccc(F)cc4)c3=N)Oc3ccc4ccccc4c32)c1 (stereo unspecified)	?	.	-21%	.	.	.
COc1ccc(S(=O)(=O)N2CCC(n3c(C)nc4cccnc43)CC2)cc1Cl	?	.	?	.	.	7%
COc1ccc2c(c1)c(CC(=O)Nc1ccc(C(C)=O)cc1)c(C)n2C(=O)c1ccc(Cl)cc1	23µM*	65%	?	12%	1	6%
Cc1ccc2c(c1)c1c(c(=O)n(-c3cccc(Cl)c3)c(=O)n1CC(=O)NCC1CCCO1)n2C (stereo unspecified)	?	4%	-2%	.	.	-1%
NCCOc1ccccc1-c1ccccc1	23%	-22%	?	-4%	0	0%
CCOc1ccc(NC(=O)Nc2cc(C)ccc2F)cc1	?	2.5µM*	-13%	?	-2	4%
O=C(Nc1nc2cc3c(cc2s1)OCCO3)c1cccc(N2C(=O)CCC2=O)c1	-21%	17%	0%	1%	-3	3%
COc1ccc2[nH]c(=O)c(CNc3ccc(C)cc3C)cc2c1	2%	1%	4%	2%	10	9%
CCC(C(=O)NC1CCCC1)n1c(C2CCCC2)nc2ccccc21 (stereo unspecified)	.	.	.	.	-1	.
COc1cccc(/C(C)=N/N=C(\C)c2cccc(OC)c2)c1	?	3.2µM*	16%	.	1	5%
O=c1c2ccccc2nc2c3ccccc3cnn12	29%	7.9µM*	0%	7%	2	9%
Cc1ccc(N[S+](=O)([O-])c2cc3c(cc2CCc2ccccc2)NC(=O)CO3)cc1C	-1%	.	-3%	.	.	.
COc1cccc(NS(=O)(=O)c2ccc3c(c2)NC(=O)C(C)S3)c1 (stereo unspecified)	21µM*	-19%	-13%	-2%	-3	2%
COc1ccc(N=Cc2nc(-c3ccccc3)oc2OC(=O)c2ccccc2)cc1	?	6.3µM*	-17%	?	-2	0%
SMILES	Nrf2 inh	BRCA1 expr act	A549 tox	p53 reactivation	IL2 activator	Nrf2 ARE act
O=C(c1ccc(Cl)s1)N1CCN(c2nc3ccccc3s2)CC1	7.3µM*	-38%	-14%	-3%	0	1%
Cc1ccc2c(CC(=O)Nc3ccc(S(=O)(=O)N4CCCCC4C)cc3)coc2c1 (stereo unspecified)	?	.	-3%	.	.	4%
CC(C)CC(OC(=O)CNC(=O)c1ccccc1)C(=O)Nc1cc(C(F)(F)F)ccc1Cl (stereo unspecified)	-3%	.	-8%	.	.	.
Cc1cccc(OC(=O)CSc2nnc(CNC(=O)c3ccccc3)o2)c1C	22%	.	8%	.	.	-1%
Cn1c2ccccc2c2ncn(CCC3=CCCCC3)c(=O)c21	?	10µM*	-7%	?	-1	11%
Cc1ccc(C2=CC(C)(c3ccc(C)cc3)Nc3nc(C(F)(F)F)nn32)cc1 (stereo unspecified)	?	-68%	-6%	15%	1	6%
COc1cc(OC)cc(-c2noc(-c3csc([C@@H]4C[C@H](O)[C@@H](CO)O4)n3)n2)c1	.	10µM*	.	.	0	5%
CCCCn1cnc2c(SCc3ccccc3)nc(N)nc21	0%	7.1µM*	4%	.	-1	5%
Cc1nn(C)cc1/C=C/C(=O)c1cccs1	19%	?	-5%	20µM*	-2	11%
O=C(NC(=S)Nc1ccc2nc[nH]c2c1)c1ccccc1	23%	4µM*	-2%	?	-1	0%
Cc1ccc(C(=O)NCCCn2ccnc2)cc1[N+](=O)[O-]	?	-32%	-12%	-3%	-3	0%
O=[N+]([O-])c1cc2c(c(CSc3nnc(Nc4ccccc4)s3)c1)OCOC2	-11%	1%	-9%	3%	2	0%
O=C1Cc2cc(S(=O)(=O)N3CCN(c4ccc(Br)cc4)CC3)ccc2N1	-15%[92.2 µM]	.	5%[92.2 µM]	.	.	.
Cc1ccc(OCCOC(=O)c2cc(S(=O)(=O)N3CCCCC3)ccc2N2CCOCC2)cc1	12µM*	-63%	-10%	-4%	-3	2%
O=C(Cc1ccc(Br)cc1)c1ccc(O)cc1O	9%	11µM*	5%	?	0	4%
O=C(NN=Cc1c(O)ccc2ccccc12)c1ccncc1	26µM*	-94%	?	.	-4	0%
COc1ccc(Cl)cc1NC(=O)CSc1cn(CC(=O)N2CCCC2)c2ccccc12	-24%	.	-3%	.	.	0%
O=[N+]([O-])c1ccc(N2CCN(Cc3cccc([N+](=O)[O-])c3)CC2)cc1	21µM*	-29%	?	.	-3	1%[9.22 µM]
COc1ccccc1C1=CC(=O)CC(C)(C)C1=O	0%	1%	4%	5%	-2	0%
O=C(Nc1ccc(S(=O)(=O)N2CCCCC2)cc1)c1ccc(Cl)nc1	18µM*	0%	-12%	0%	-1	0%
CCc1ccc(NC2=NCC(c3ccccc3)S2)cc1 (stereo unspecified)	?	11µM*	0%	8%	-4	14%

Assay outcomes from PubChem BioAssay.
